Data as given in the antibiotic and cytotoxicity screens of Wong et al. (2023).
In all, about 39,000 compounds went through this assay and about 500 (1.3%) were called active. The list comes from a sample in which actives are over-represented; it also holds similar structures and randomly drawn compounds.

system: S. aureus RN4220; assay: growth inhibition call (relative growth <= 0.2); conditions: 50 µM

Compound | growth inhibition call
C[C@@H]1CN([C@H](C)CO)C(=O)c2cccc(NC(=O)NC3CCCCC3)c2O[C@H]1CN(C)C(=O)Nc1cccc2ccccc12 | inactive
O=C1O[C@H](c2ccccc2)[C@H](c2ccccc2)N2[C@H]1[C@@H](C(=O)N1CCN(c3ncccn3)CC1)[C@]1(C(=O)Nc3ccc(C#CC4=CCCCC4)cc31)[C@H]2c1ccc(O)cc1 | inactive
Cc1ccccc1C(OCCN(C)C)c1ccccc1.O=C(O)CC(O)(CC(=O)O)C(=O)O (stereo unspecified) | inactive
C[C@@H]1CN([C@H](C)CO)C(=O)c2cccc(NS(C)(=O)=O)c2O[C@@H]1CN(C)C(=O)Nc1ccc(C(F)(F)F)cc1 | active
CC1=C(C(=O)O)N2C(=O)[C@@H](NC(=O)[C@@H](N)c3ccc(O)cc3)[C@H]2SC1 | inactive
C[C@H]1CCCCO[C@@H](CN(C)S(=O)(=O)c2ccccc2)[C@@H](C)CN([C@@H](C)CO)C(=O)c2cc(NC(=O)c3ccccc3)ccc2O1 | inactive
C[C@@H]1CN([C@H](C)CO)S(=O)(=O)c2ccc(-c3ccncc3)cc2O[C@H]1CN(C)C(=O)c1ccc2c(c1)OCO2 | inactive
C[C@@H]1CN([C@H](C)CO)C(=O)c2c(c3ccccc3n2C)-c2ccccc2CO[C@H]1CN(C)Cc1ccc(C(=O)O)cc1 | inactive
Cc1ccc(S(=O)(=O)N(C)C[C@@H]2Oc3ccc(NS(=O)(=O)c4ccc(F)cc4)cc3CC(=O)N([C@H](C)CO)C[C@@H]2C)cc1 | inactive
CCCCc1cc(CCCC)n2nc(-c3ccccc3)cc2n1 | inactive
COCCNC(=O)C[C@@H]1CC[C@H]2[C@@H](COC[C@H](O)CN2S(=O)(=O)c2ccccc2C)O1 | inactive
Cc1cc(-c2nnc(N)o2)nn1C | inactive
O=C1O[C@H](c2ccccc2)[C@H](c2ccccc2)N2[C@H]1[C@@H](C(=O)O)[C@]1(C(=O)Nc3ccc(Cl)cc31)[C@H]2c1ccc(F)cc1 | active
CCC[C@@H]1C[C@@H](C(=O)N[C@H]([C@H]2O[C@H](SC)[C@H](O)[C@@H](O)[C@H]2O)[C@@H](C)Cl)N(C)C1 | active
CC(C)[C@@H](O)C[C@@H](C)O[C@@H]1O[C@H](CO[C@@H]2OC[C@](O)(CO)[C@H]2O)[C@@H](O)[C@H](O)[C@H]1O | inactive
O=C(C[C@@H]1CC[C@H]2[C@@H](COC[C@@H](O)CN2C(=O)Nc2cc(Cl)cc(Cl)c2)O1)N1CCOCC1 | active
